High-throughput results deposited in PubChem BioAssay by National Center for Advancing Translational Sciences (NCATS).
The list is not random: actives were taken first. Their share in the collection is about 2.4%.
D2 PAM-1 = D2 dopamine receptor (human) potentiation. HEK293 T-REx D2, calcium flux, EC20 dopamine potentiation. potentiation, % at 10 µM. hit rate 0.34% among 340,000. AID 485347;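 active = potentiation over 3 SD above the plate norm, cut at about 30% in these data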; also: 0% is about no effect
Target sequence (P14416 whole entry, looked up): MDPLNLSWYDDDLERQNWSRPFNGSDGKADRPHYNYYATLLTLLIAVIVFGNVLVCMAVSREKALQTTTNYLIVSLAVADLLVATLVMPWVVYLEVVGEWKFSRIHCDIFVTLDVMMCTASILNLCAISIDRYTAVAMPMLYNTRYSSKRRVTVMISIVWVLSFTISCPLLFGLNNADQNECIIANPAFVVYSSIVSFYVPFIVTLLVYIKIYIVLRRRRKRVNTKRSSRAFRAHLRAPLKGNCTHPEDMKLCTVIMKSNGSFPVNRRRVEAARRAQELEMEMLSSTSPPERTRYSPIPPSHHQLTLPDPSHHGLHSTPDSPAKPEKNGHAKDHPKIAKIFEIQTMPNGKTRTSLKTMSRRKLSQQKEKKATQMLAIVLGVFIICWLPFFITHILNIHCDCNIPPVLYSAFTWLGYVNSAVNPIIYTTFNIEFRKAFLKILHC
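Primary screen. Calcium kinetics in induced HEK293 T-REx D2 cells: compound pre-addition 180 s, EC20 dopamine, 180 s more.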
D2 ag-1 = activates the human D2 dopamine receptor; hit rate 0.53% among 340,000; activation, % at 2 µM; HEK293 T-REx D2 cells, calcium flux agonist mode; P14416;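 active = activation over 3 SD above normal in the single-dose calcium agonist read, cut at about 30% in these data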; also: 0% is about no effect
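In this primary screen, compounds producing a positive calcium signal within 180 s of addition to tetracycline-induced, force-coupled HEK293 Trex D2 cells are flagged; cells are dye-loaded with a no-wash calcium kit beforehand.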
D2 antagonist = antagonists of human D2 dopamine receptor; P14416; HEK293 TREx D2 cells, calcium flux, dopamine EC80; inhibition, % at 10 µM; hit rate 2% among 340,000; AID 485344; in the data active = inhibition above about 30%; inactive = below that, where a call was filed; also: 0% is about no effect
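Calcium flux kinetic readout in an inducible HEK293 TREx D2 line plated overnight at 30 C. After 180 s compound exposure, an EC80 dopamine challenge follows with another 180 s kinetic read to detect antagonism.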
D2 PAM-2 = human D2 receptor positive allosteric modulation; P14416; DiscoveRx D2 beta-arrestin cells, luminescence, 90 min; 100% = 57 uM dopamine signal; potentiation, % (concentration not given with the values); hit rate 0.23% among 360,000; in the data active = potentiation above about 50%; inconclusive = mostly about 30% to 49%
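PathHunter beta-arrestin assay in DiscoveRx D2 cells. Compounds were added with an EC20 of dopamine (50 nM final) for 90 min at 37 deg C. Luminescence was read 1 h after detection reagent, with 57 uM dopamine as the EC100 control.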
D2 ag-2 = activates the human D2 dopamine receptor; P14416; DiscoveRx PathHunter D2 beta-arrestin, luminescence, 90 min; 100% = 57 uM dopamine signal; activation, % (concentration not given with the values); hit rate 0.084% among 360,000; in the data active = activation above about 40%; inconclusive = between about 15% and that limit
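Agonist mode: compounds alone added to overnight-plated D2 PathHunter cells for 90 min at 37 C, with 57 uM final dopamine (EC100) defining full response. Beta-arrestin recruitment detected by chemiluminescent reagent, read after 1 h at ambient temperature.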
* marks the source's active call; other numbers are inactive results.

For CCN1CCN(C2=C(NS(=O)(=O)c3ccc(NC(C)=O)cc3)C(=O)c3ccccc3C2=O)CC1 the results were D2 PAM-1 -2, D2 ag-1 0, D2 antagonist 4, D2 PAM-2 -17 and D2 ag-2 11.
CCC1(NC(C)=O)CC2CC1CC2NC(C)=O (configuration not stated) was read as D2 PAM-1 -19, D2 ag-1 0, D2 antagonist 38*, D2 PAM-2 -1 and D2 ag-2 -4.
Screening COc1ccccc1C(=O)N(Cc1ccco1)Cc1ccccc1F returned D2 PAM-1 3 and D2 ag-1 1.
`Cc1cccc(C(=O)O[C@H]2[C@H](C)NS(=O)(=O)[C@H]3CC4C=C[C@]23O4)c1` gave D2 PAM-2 -10 and D2 ag-2 -3.
`O=C(NC1CCN(Cc2ccc(Cl)cc2)CC1)c1cn(-c2ccccc2)nc1-c1cccnc1` gave D2 PAM-1 -34, D2 ag-1 -2, D2 antagonist 74*, D2 PAM-2 -3 and D2 ag-2 -2.
Cc1cc(C)c(C)c(OCCCCN(C)Cc2ccccc2)c1 was read as D2 PAM-1 -19, D2 ag-1 -1, D2 antagonist 31*, D2 PAM-2 -4 and D2 ag-2 2.
`CCOc1ccccc1NC(=O)c1cnn2c(C(F)F)cc(-c3ccccc3)nc12` gave D2 PAM-1 9 and D2 ag-1 1.
CC(C)Sc1oc(-c2ccco2)nc1S(=O)(=O)c1ccccc1 was read as D2 PAM-1 -3, D2 ag-1 -3, D2 antagonist 33*, D2 PAM-2 -15 and D2 ag-2 -3.
For COc1cccc2c1cc1c(=O)n(CC(=O)NCc3ccco3)nc(C)n12 the results were D2 ag-1 0.
For Cc1ccc(-c2nc(CS(=O)CC(=O)NCCN3CCCC3)c(C)o2)cc1 (configuration not stated) the results were D2 PAM-1 -7, D2 ag-1 -1, D2 antagonist -5, D2 PAM-2 -4 and D2 ag-2 -5.
`Cn1cc(S(=O)(=O)CC(=O)Nc2ccc(Br)cc2)c2ccccc21` gave D2 PAM-1 -13, D2 ag-1 -1, D2 antagonist 39*, D2 PAM-2 -10 and D2 ag-2 -2.
Screening CCOC(=O)c1ccccc1NC(=O)CN(c1ccccc1OC)S(=O)(=O)c1ccc(C)cc1 returned D2 PAM-1 -7 and D2 ag-1 1.
COc1ccc(CCNC(=O)CCCn2c(=O)c3ccccc3n(Cc3ccccc3)c2=O)cc1OC was read as D2 PAM-1 -3 and D2 ag-1 -1.
For O=C(CCCn1c(=O)c2ccccc2n(Cc2cccc(F)c2)c1=O)NC1CCN(Cc2ccccc2)CC1 the results were D2 PAM-1 -20, D2 ag-1 18 and D2 antagonist 40*.
Screening CC(=O)Nc1ccccc1OCc1cc(=O)n2c3c(sc2n1)CCCC3 returned D2 PAM-1 6 and D2 ag-1 -1.
Screening COc1ccc(C(CC(=O)NCc2ccccc2)N2Cc3ccccc3C2=O)cc1 (configuration not stated) returned D2 PAM-1 1 and D2 ag-1 3.
For CCN1CCN(CCNC(=O)c2ccc3c(c2)N(Cc2cccc(Cl)c2)C(=O)c2ccccc2S3=O)CC1 (configuration not stated) the results were D2 PAM-1 -1, D2 ag-1 0, D2 antagonist 40*, D2 PAM-2 -38 and D2 ag-2 -9.
`CCC(C)NC(=O)C1CCN(C(=O)c2cc3sccc3n2Cc2ccc(Cl)cc2)CC1` (configuration not stated) gave D2 PAM-1 5 and D2 ag-1 0.
Screening CCOc1cc(C(=O)NN2CCOCC2)cc(OCC)c1OCC returned D2 PAM-1 1, D2 ag-1 0, D2 antagonist 36*, D2 PAM-2 0 and D2 ag-2 -2.
Screening Cc1ccc(C(=O)OCCN(C)Cc2ccccc2)cc1 returned D2 PAM-1 -19, D2 ag-1 2, D2 antagonist 2, D2 PAM-2 -19 and D2 ag-2 -4.
O=[N+]([O-])c1ccc(N/N=C/c2ccccc2O)cc1 was read as D2 PAM-1 4, D2 ag-1 4, D2 antagonist 36*, D2 PAM-2 -28 and D2 ag-2 10.
Screening CCCCn1c(NCCC)nc2c1c(=O)[nH]c(=O)n2C returned D2 PAM-1 40*, D2 ag-1 -1, D2 antagonist 2, D2 PAM-2 2 and D2 ag-2 0.
`O=C(O)CCCC(=O)Nc1nc2n(n1)C(c1ccc(F)cc1)CC(c1ccc(Cl)cc1)N2` (configuration not stated) gave D2 PAM-1 -8, D2 ag-1 -1, D2 antagonist 32*, D2 PAM-2 -9 and D2 ag-2 -3.
Cc1cc(C)cc(NC(=O)NCCn2nnc3cc(S(=O)(=O)N(C)C)ccc32)c1 was read as D2 PAM-1 8 and D2 ag-1 -1.
`COc1cc(OC)cc(-c2nnc(SCC(=O)N(C(C)C)C(C)C)o2)c1` gave D2 PAM-1 0, D2 ag-1 1, D2 antagonist -1, D2 PAM-2 -4 and D2 ag-2 -1.
`COc1ccccc1C1CCN(Cc2c(C)[nH]c3ccccc23)CC1` gave D2 PAM-1 -16, D2 ag-1 -1, D2 antagonist 56*, D2 PAM-2 -17 and D2 ag-2 1.
Screening Cc1ccc2nc(N3C(=O)C(O)=C(C(=O)c4ccco4)C3c3ccc(C)o3)sc2c1 (configuration not stated) returned D2 PAM-1 11, D2 ag-1 -1, D2 antagonist 31*, D2 PAM-2 -2 and D2 ag-2 -7.
`C(#Cc1ccccc1)CN1CCCCC1` gave D2 PAM-1 -5, D2 ag-1 0, D2 antagonist -21, D2 PAM-2 -21 and D2 ag-2 -3.
For COc1ccc(S(=O)(=O)N(C)C)cc1NC(=O)COC(=O)Cn1cnc2ccccc2c1=O the results were D2 PAM-1 -13, D2 ag-1 1, D2 antagonist 38*, D2 PAM-2 -2 and D2 ag-2 0.
Screening Cn1c(N)c(C(=O)NCc2ccccc2Cl)sc1=S returned D2 PAM-1 -6, D2 ag-1 -1, D2 antagonist 53*, D2 PAM-2 -9 and D2 ag-2 0.
